According to PubChem BioAssay (Tox21):
Values without a mark were called inactive. Results filed as inconclusive are left out. Entries that show only a call come without a potency. The source made the active and inactive calls. Unless noted, calls come from the whole dose curve.

How the values were obtained:
[1] = biological target: Gonadotropin-releasing hormone receptor (Homo sapiens) (UniProt P30968); assay: Human gonadotropin-releasing hormone receptor (GnRHR) small molecule agonists, calcium flux assay in GnRHR-HEK293 cells (AID 1920063); note: nearly all actives have a fitted effect of over 35% in size; note: potency is the fitted concentration of half-maximal effect
Sequence of Gonadotropin-releasing hormone receptor (Homo sapiens) (P30968 whole entry, looked up): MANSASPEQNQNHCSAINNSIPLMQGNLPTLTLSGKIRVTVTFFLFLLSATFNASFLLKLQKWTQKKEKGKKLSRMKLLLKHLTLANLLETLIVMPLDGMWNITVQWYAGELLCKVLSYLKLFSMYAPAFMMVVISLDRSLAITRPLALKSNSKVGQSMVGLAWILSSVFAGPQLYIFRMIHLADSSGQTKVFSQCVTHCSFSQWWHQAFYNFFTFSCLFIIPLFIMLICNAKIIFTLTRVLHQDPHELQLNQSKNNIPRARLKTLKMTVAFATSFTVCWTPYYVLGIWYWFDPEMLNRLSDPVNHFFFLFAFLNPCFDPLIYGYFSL
Summary of the method: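 Calcium flux, agonist mode, human GnRHR stably integrated in HEK293; dye 1 h at 37 C before compound; Ex/Em=480/540 kinetic read, 3 min; 15 concentrations, triplicate.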

[2] = biological target: KiSS-1 receptor (Homo sapiens) (UniProt Q969F8); assay: Human kisspeptin (KISS1R) small molecule agonists, calcium flux assay in KISS1R-HEK293 cells (AID 1920064; active = well fitted activation curve with a large enough effect in the repeat runs)
Sequence of KiSS-1 receptor (Homo sapiens) (Q969F8 whole entry, looked up): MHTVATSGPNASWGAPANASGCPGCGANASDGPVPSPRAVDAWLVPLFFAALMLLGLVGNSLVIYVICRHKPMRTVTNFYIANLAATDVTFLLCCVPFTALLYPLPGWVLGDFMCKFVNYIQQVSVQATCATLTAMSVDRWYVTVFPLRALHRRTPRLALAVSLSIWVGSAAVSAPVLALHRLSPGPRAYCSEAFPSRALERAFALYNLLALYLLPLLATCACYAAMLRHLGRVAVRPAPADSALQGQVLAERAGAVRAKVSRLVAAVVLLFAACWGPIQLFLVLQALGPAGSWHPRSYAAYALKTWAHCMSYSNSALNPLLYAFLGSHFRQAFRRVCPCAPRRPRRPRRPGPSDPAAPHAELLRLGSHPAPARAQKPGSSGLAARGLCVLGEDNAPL
Summary of the method: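 Triplicate 15-concentration series were applied to dye-loaded human KISS1R HEK293 cells, and agonist-evoked calcium fluorescence was captured for 3 min.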

[3] = G protein-coupled receptor (GPCR) small molecule agonists, calcium flux assay: HEK293 wild type cell line counter screen (AID 1920065)
Summary of the method: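 Non-specific calcium responders were flagged by adding DMSO-dissolved compounds to dye-loaded cells and reading 480/540 nm fluorescence each second for 3 min; ATP served as positive control.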

[4] = p53 small molecule agonists, cell-based qHTS assay with human liver microsomes (AID 1963577)
Summary of the method: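 Fluorescence of the beta-lactamase reporter in p53RE-bla cells, detected with LiveBLAzer substrate (2 h, room temperature, dark), served as the read-out after 16 h compound exposure at 37 C with human liver microsomes and NADPH, each 0.5 mg/mL final.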

[5] = p53 small molecule agonists, cell-based qHTS assay with human liver microsomes: qHTS cell viability counter screen (AID 1963579); note: nearly all actives have a fitted effect of over 45% in size; note: potency is the fitted concentration of half-maximal effect
Summary of the method: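 Cytotoxicity counter screen: p53RE-bla, 4,000 cells/well; 5 h settle, 37 C/5% CO2; cpd + HLM 0.5 mg/mL + NADPH 0.5 mg/mL (final); 16 h, 37 C; CellTiter-Glo, 30 min RT, luminescence.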

[6] = p53 small molecule agonists, cell-based qHTS assay with rat liver microsomes: qHTS cell viability counter screen (AID 1963580); note: nearly all actives have a fitted effect of over 45% in size; note: potency is the fitted concentration of half-maximal effect
Summary of the method: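 Cytotoxicity counter screen: intracellular ATP read by CellTiter-Glo luminescence in the p53 reporter wells. HCT-116 p53RE-bla cells were treated for 16 h at 37 C alongside rat liver microsomes and NADPH, each 0.5 mg/mL final.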

[7] = p53 small molecule agonists, cell-based qHTS assay: qHTS cell viability counter screen (AID 1963581); note: nearly all actives have a fitted effect of over 45% in size
Summary of the method: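 Multiplexed with the reporter read, a CellTiter-Glo step (30 min, room temperature) gauges ATP-based viability of HCT-116 p53RE-bla cells after 16 h compound incubation at 37 C.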

[8] = p53 small molecule agonists, cell-based qHTS assay (AID 1963582; active = well fitted activation curve with a large enough effect in the signal ratio in the repeat runs, not every such curve was filed as active; the % refers to the signal ratio)
Summary of the method: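 Beta-lactamase reporter cells (p53RE-bla) treated with compounds for 16 h at 37 C; FRET substrate, 2 h, room temperature; fluorescence intensity.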

[9] = cAMP Responsive Elements (CRE) small molecule agonists, cell-based qHTS assay (AID 1963590)
Summary of the method: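 Quantitative HTS for CRE agonists: HEK 293T CRE-bla cells, overnight plating, 3 h compound incubation at 37 C/5% CO2, then 2 h room-temperature LiveBLAzer B/G FRET substrate loading.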

[10] = cAMP Responsive Elements (CRE) small molecule antagonists, cell-based qHTS assay (AID 1963591; active = well fitted inhibition curve with a large enough effect in the signal ratio in the repeat runs, not every such curve was filed as active; the % refers to the signal ratio; note: potency is the fitted concentration of half-maximal effect)
Summary of the method: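 Fluorescence intensity from cleaved LiveBLAzer B/G substrate (2 h, room temperature) quantified CRE-bla activity in HEK 293T cells exposed 3 h to compound with 0.25 uM final NKH477.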

[11] = biological target: Beta-2 adrenergic receptor (Homo sapiens) (UniProt P07550); assay: Adrenergic beta2 receptor (ADRB2) small molecule antagonists, cell-based qHTS assay (AID 1963592); note: nearly all actives have a fitted effect of over 50% in size; note: potency is the fitted concentration of half-maximal effect
Sequence of Beta-2 adrenergic receptor (Homo sapiens) (P07550 whole entry, looked up): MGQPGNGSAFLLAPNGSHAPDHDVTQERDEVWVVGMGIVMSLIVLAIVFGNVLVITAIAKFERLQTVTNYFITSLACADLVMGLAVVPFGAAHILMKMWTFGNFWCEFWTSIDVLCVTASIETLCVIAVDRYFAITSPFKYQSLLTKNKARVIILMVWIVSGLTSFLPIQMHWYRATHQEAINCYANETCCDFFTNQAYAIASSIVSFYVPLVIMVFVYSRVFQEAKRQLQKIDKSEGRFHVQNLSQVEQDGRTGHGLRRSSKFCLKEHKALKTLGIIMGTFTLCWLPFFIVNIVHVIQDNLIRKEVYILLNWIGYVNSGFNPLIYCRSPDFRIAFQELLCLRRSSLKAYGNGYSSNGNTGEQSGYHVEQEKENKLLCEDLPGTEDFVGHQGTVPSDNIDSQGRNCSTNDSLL
Summary of the method: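 Assay format: CHO-ADRB2 cells, 18-20hr seeding at 37C/5% CO2, then compound plus 1nM isoproterenol agonist mix for 0.5hr RT. Homogeneous time-resolved fluorescence cAMP detection after 1hr, expressed as 665/615 nm ratio.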

[12] = biological target: Beta-2 adrenergic receptor (Homo sapiens) (UniProt P07550); assay: Adrenergic beta2 receptor (ADRB2) small molecule agonists, cell-based qHTS assay (AID 1963593);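 note: CHO cells stably overexpressing human ADRB2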
Summary of the method: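 CHO cells stably over-expressing ADRB2 were plated overnight at 37C, then dosed with compounds plus a stimulation mix containing 100uM IBMX and 25uM Ro-20-1724 for 0.5hr at room temperature. cAMP was measured by HTRF competition, 1hr.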

[13] = biological target: D(2) dopamine receptor (Homo sapiens) (UniProt P14416); assay: Dopamine D2 receptor (DRD2) small molecule agonists, cell-based qHTS assay (AID 1963594); note: nearly all actives have a fitted effect of over 35% in size; note: potency is the fitted concentration of half-maximal effect
Sequence of D(2) dopamine receptor (Homo sapiens) (P14416 whole entry, looked up): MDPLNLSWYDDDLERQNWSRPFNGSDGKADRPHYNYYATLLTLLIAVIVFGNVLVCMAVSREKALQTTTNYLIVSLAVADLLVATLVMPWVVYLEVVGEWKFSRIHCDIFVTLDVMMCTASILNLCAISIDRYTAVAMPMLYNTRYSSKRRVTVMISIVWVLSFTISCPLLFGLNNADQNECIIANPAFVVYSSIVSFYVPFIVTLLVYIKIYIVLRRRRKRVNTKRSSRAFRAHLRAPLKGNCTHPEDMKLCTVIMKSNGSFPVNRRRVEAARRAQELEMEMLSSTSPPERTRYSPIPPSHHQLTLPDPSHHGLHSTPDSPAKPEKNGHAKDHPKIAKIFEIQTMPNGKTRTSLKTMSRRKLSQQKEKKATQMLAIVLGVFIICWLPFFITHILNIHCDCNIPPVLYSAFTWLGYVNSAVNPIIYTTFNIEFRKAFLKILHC
Summary of the method: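 cAMP accumulation in DRD2-HEK293 cells measured by HTRF after 1 h detection; compounds added 10 min before NKH477 (200nM […]) forskolin-analogue stimulation, 30 min at room temperature, with Ro20-1724 present at 0.1 mM final.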

[14] = biological target: D(2) dopamine receptor (Homo sapiens) (UniProt P14416); assay: Dopamine D2 receptor (DRD2) small molecule antagonists, cell-based qHTS assay (AID 1963595; active = well fitted inhibition curve with a large enough effect in the signal ratio in the repeat runs, with a control signal flat; the % refers to the signal ratio)
Summary of the method: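 In this cell-based antagonist screen, compounds act for 10 min at room temperature before a 30 min challenge with 12 nM quinpirole and 200 nM NKH477. cAMP is quantified by HTRF competition in DRD2-HEK293 cells containing 0.1 mM Ro20-1724.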

[15] = p53 small molecule agonists, cell-based qHTS assay with rat liver microsomes (AID 1963578)
Summary of the method: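 Cells carrying a p53 response element–beta-lactamase reporter were plated and rested 5 h, then dosed with compound in DMSO plus rat liver microsomes and NADPH, each at 0.5 mg/mL final. After 16 h at 37 C, LiveBLAzer substrate was added for 2 h.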

[16] = biological target: 5-hydroxytryptamine receptor 2A (Homo sapiens) (UniProt P28223); assay: 5-hydroxytryptamine receptor 2A (HTR2A) small molecule antagonists, cell-based qHTS assay (AID 1963586); note: nearly all actives have a fitted effect of over 45% in size; note: potency is the fitted concentration of half-maximal effect
Sequence of 5-hydroxytryptamine receptor 2A (Homo sapiens) (P28223 whole entry, looked up): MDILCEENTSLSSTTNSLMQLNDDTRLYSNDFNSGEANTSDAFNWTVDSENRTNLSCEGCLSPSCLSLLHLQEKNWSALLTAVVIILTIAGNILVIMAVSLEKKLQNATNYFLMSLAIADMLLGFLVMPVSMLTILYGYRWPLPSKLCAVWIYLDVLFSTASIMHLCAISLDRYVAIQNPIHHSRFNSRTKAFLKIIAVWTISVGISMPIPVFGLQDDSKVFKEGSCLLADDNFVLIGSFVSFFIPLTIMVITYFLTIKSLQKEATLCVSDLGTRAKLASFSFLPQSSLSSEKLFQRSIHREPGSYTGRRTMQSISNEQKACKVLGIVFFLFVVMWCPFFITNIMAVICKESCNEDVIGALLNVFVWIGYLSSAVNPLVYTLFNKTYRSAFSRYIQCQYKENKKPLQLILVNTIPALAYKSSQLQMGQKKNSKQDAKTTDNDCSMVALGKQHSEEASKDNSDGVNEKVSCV
Summary of the method: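 CHO cells stably expressing human HTR2A were plated for 18 h at 37 C, then loaded with calcium dye for 1 h. Compounds were preincubated 5 min at room temperature before DOI (4 nM solution) was added. Kinetic fluorescence was read for 3 min.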

[17] = biological target: 5-hydroxytryptamine receptor 2A (Homo sapiens) (UniProt P28223); assay: 5-hydroxytryptamine receptor 2A (HTR2A) small molecule agonists, cell-based qHTS assay (AID 1963587); note: nearly all actives have a fitted effect of over 30% in size; note: potency is the fitted concentration of half-maximal effect
Summary of the method: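 Kinetic calcium-flux fluorescence (2 min, 1 sec intervals) after compound addition in agonist mode. HTR2A-CHO cells were cultured 18 h, then dye-loaded 1 h at 37 C.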

[18] = biological target: Muscarinic acetylcholine receptor M1 (Homo sapiens) (UniProt P11229); assay: Cholinergic receptor muscarinic 1 (CHRM1) small molecule antagonists, cell-based qHTS assay (AID 1963588); note: nearly all actives have a fitted effect of over 40% in size
Sequence of Muscarinic acetylcholine receptor M1 (Homo sapiens) (P11229 whole entry, looked up): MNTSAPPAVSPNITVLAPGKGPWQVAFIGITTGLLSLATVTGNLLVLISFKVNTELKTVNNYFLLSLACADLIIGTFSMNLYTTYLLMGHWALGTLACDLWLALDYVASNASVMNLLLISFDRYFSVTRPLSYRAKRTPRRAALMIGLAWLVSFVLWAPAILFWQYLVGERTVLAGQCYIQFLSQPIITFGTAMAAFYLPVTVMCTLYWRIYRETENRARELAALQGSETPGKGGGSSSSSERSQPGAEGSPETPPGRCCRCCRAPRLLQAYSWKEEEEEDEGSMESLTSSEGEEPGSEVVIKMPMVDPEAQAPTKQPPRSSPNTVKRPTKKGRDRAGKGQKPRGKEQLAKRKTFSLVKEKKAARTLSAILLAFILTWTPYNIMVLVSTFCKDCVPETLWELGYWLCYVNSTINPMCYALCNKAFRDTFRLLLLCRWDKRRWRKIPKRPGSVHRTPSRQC
Summary of the method: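 Compounds were tested at 15 concentrations in three independent runs. Dye-loaded CHRM1-CHO cells were exposed 5 min at room temperature before stimulation by acetylcholine added at 50nM. Intracellular calcium was read kinetically on FDSS for 3 min.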

[19] = biological target: Muscarinic acetylcholine receptor M1 (Homo sapiens) (UniProt P11229); assay: Cholinergic receptor muscarinic 1 (CHRM1) small molecule agonists, cell-based qHTS assay (AID 1963589); note: nearly all actives have a fitted effect of over 35% in size
Summary of the method: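 qHTS, 15-point titration, 3 independent runs: compounds pin-transferred onto dye-loaded CHRM1-CHO cells (human M1), calcium fluorescence followed every second to detect agonism.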

| Compound | Potency [1] | Potency [2] | Potency [3] | Potency [4] | Potency [5] | Potency [6] | Potency [7] | Potency [8] | Potency [9] | Potency [10] | Potency [11] | Potency [12] | Potency [13] | Potency [14] | Potency [15] | Potency [16] | Potency [17] | Potency [18] | Potency [19] |
| --- | --- | --- | --- | --- | --- | --- | --- | --- | --- | --- | --- | --- | --- | --- | --- | --- | --- | --- | --- |
| C[C@H](CS)C(=O)N1CCC[C@H]1C(=O)O | inactive | inactive | inactive | inactive | inactive | inactive | inactive | inactive | inactive | inactive | inactive | inactive | inactive | inactive |  |  |  |  |  |
| O=C1c2c(O)ccc(O)c2C(=O)c2c(NCCNCCO)ccc(NCCNCCO)c21 | inactive | inactive | inactive |  |  | 19.9 µM (active) |  |  | inactive | 21.1 µM (active) |  |  |  |  |  |  |  |  |  |
| C#C[C@]1(O)CC[C@H]2[C@@H]3[C@H](C)CC4=C(CCC(=O)C4)[C@H]3CC[C@@]21C | inactive | inactive | inactive |  | inactive | inactive | inactive | inactive |  |  | 23.7 µM (active) |  |  | inactive | inactive |  |  |  |  |
| COc1cc(Cc2cnc(N)nc2N)cc(OC)c1OC | inactive | inactive | inactive |  |  |  | inactive | inactive | inactive | inactive | inactive | inactive | inactive | inactive |  | inactive | inactive | inactive |  |
| C#Cc1cccc(Nc2ncnc3cc(OCCOC)c(OCCOC)cc23)c1 | inactive | inactive | inactive |  | inactive |  | inactive |  |  |  | inactive | inactive | inactive | inactive |  |  | inactive | inactive |  |
| Nc1nc2ccc([N+](=O)[O-])cc2s1 | inactive | inactive | inactive |  | 28.9 µM (active) |  | inactive |  |  |  | inactive |  |  |  |  | 3.75 µM (active) | inactive |  | inactive |
| NC(=O)CCCCC1CCSS1 (configuration not stated) | inactive | inactive | inactive |  | inactive | inactive | inactive | inactive | inactive | inactive | inactive |  |  | inactive | inactive | inactive | inactive | inactive | inactive |
| CN(C/C=C/C#CC(C)(C)C)Cc1cccc2ccccc12 | inactive | inactive | inactive | inactive | inactive |  | inactive |  |  |  |  | inactive | inactive |  |  |  |  |  |  |
| CCCCCCCCCO | inactive | inactive | inactive |  |  |  | inactive | inactive | inactive | inactive | inactive | inactive | 43.3 µM (active) | inactive |  | inactive | inactive | inactive | inactive |
| CCOC(=O)c1nc(C(Cl)(Cl)Cl)n(-c2ccc(Cl)cc2Cl)n1 | inactive | inactive | inactive |  |  | inactive |  |  |  | 61.1 µM (active) |  |  | inactive | inactive |  | inactive | inactive |  |  |
| O=S1(=O)N=C(O)c2ccccc21 | inactive | inactive | inactive |  | inactive | inactive | inactive |  | inactive | inactive | inactive |  | inactive | inactive |  | inactive | inactive | inactive | inactive |
| Cc1nc(-c2ccccn2)ncc1C(=O)Nn1cc(C)c2cc(F)ccc21 | inactive | inactive | inactive |  |  | inactive | inactive |  | inactive | inactive | inactive | inactive |  | inactive |  | inactive | inactive | inactive | inactive |
| c1ccc2c(c1)-c1ccc3ccc4cccc5cc-2c1c3c45 | 6.74 µM (active) | inactive | inactive |  |  | inactive | inactive |  |  |  | inactive |  | inactive | inactive |  | inactive | 10.7 µM (active) |  | inactive |
| Nc1ccc([N+](=O)[O-])cc1O | inactive | inactive | inactive | inactive | inactive |  |  | inactive | inactive | inactive |  |  |  |  |  | inactive | inactive | inactive | inactive |
| Cc1cc(C)c(N)cc1C | inactive | inactive | inactive |  | inactive | inactive | inactive |  | inactive | inactive | inactive |  | inactive | inactive |  | inactive | inactive | inactive | inactive |
| CCC[Si](OC)(OC)OC | inactive | inactive | inactive |  | inactive | inactive | inactive | inactive |  | inactive | inactive |  | inactive | inactive |  | inactive | inactive | inactive |  |
| O=C(N/N=C/c1ccc([N+](=O)[O-])o1)c1ccc(O)cc1 | inactive | inactive | inactive | inactive | inactive | inactive | inactive |  |  |  | inactive |  | inactive | inactive |  | inactive | inactive | inactive | inactive |
| CN1[C@@H]2CC(OC(=O)[C@H](CO)c3ccccc3)C[C@H]1[C@@H]1O[C@@H]12 (some centres not stated) | inactive | inactive | inactive |  |  |  | inactive | inactive | inactive | inactive | inactive | inactive | inactive | inactive |  | inactive | inactive | inactive | inactive |
